A short description of assay [1]: BSK_SAg_PBMCCytotoxicity: PBMC Cytotoxicity Assessment in the BioMAP Diversity Plus: SAg Assay (AID 2283093).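 For AC50: PBMC superantigen activated with SEB plus TSST-1 one hour after compound addition.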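 Note: PBMC viability measured as Alamar Blue reduction fluorescence at 546/580 nm; fitted both ways against DMSO so a hit may be loss or gain of signal.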 The settings on record: primary human HUVEC with PBMC. The essentials: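 Alamar Blue reduction (6 h, 546/580 nm) reports PBMC cytotoxicity after 90 h superantigen activation (SEB, TSST-1; 20 ng/mL final each) with 1 h compound pre-treatment. Gain or loss of signal fitted versus DMSO.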

Read-out in assay [2]: Interleukin-8 (IL8), CXCL8 (gene 3576)
The assay is described as follows: BSK_SAg_IL8: BioMAP Diversity Plus: SAg Assay for Interleukin-8 (IL8) Biomarker Activity (AID 2283094). The settings on record: primary human HUVEC with PBMC; actives raise or lower the signal. The essentials: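 Primary human endothelial cells with PBMC, exposed 24 h; IL-8 determined by ELISA, analysed bidirectionally relative to DMSO.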

The nature of assay [3]: BSK_SAg_Proliferation: Cell Proliferation Assessment in the BioMAP Diversity Plus: SAg Assay (AID 2283095).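 Note: relative cell number as total protein by SRB absorbance in sub-confluent culture.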 Conditions: primary human HUVEC with PBMC. The essentials:
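A human primary co-culture of umbilical vein endothelium and blood mononuclear cells receives compound; relative cell number is quantified at 96 h by SRB staining and 560 nm absorbance, with DMSO-referenced bidirectional curve fitting.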

Assay [4] is described as follows: BSK_SAg_SRB: Viability Assessment in the BioMAP Diversity Plus: SAg Assay (AID 2283096).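 Note: cells read one day after compound addition; hits may be either gain or loss of signal compared with DMSO.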 Conditions: primary human HUVEC with PBMC. The essentials:
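This overt-cytotoxicity endpoint quantifies protein in human endothelial/PBMC co-cultures at 24 h using SRB absorbance (560 nm) after trichloroacetic acid fixation. Values reflect signal change from the DMSO negative control, fitted bidirectionally.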

The target in assay [5] is human CYP19A1, CYP19A1 (gene 1588) (UniProt P11511). The assay can be described thus: NVS_ADME_hCYP19A1: NovaScreen (NVS) CYP450-related Enzyme Activity (ADME) Assay for human CYP19A1 (AID 2283098; active = hit-call score of the fitted dose curve at least 0.9, where 1 is the maximum). The procedure, abridged: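 Compounds were first screened at 10 uM in duplicate against purified enzyme, with a fluorogenic substrate and fluorescence intensity detection after 0.5 h. Inhibition appears as reduced signal against acetonitrile control.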

Assay [6] concerns the target human CYP2A6, CYP2A6 (gene 1548) (UniProt P11509). The assay can be described thus: NVS_ADME_hCYP2A6: NovaScreen (NVS) CYP450-related Enzyme Activity (ADME) Assay for human CYP2A6 (AID 2283099; active = hit-call score of the fitted dose curve at least 0.9, where 1 is the maximum). The procedure, abridged: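 Insect-cell-expressed human CYP2A6 enzyme activity measured by fluorescence intensity 0.5 hour post-dosing. Compounds screened at 10 uM in duplicate, then hits tested singly in concentration series (max 20 uM); acetonitrile baseline.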

In assay [7] the target is human CYP1A1, CYP1A1 (gene 1543) (UniProt P04798). The assay is described as follows: NVS_ADME_hCYP1A1: NovaScreen (NVS) CYP450-related Enzyme Activity (ADME) Assay for human CYP1A1 (AID 2283100; active = hit-call score of the fitted dose curve at least 0.9, where 1 is the maximum). The essentials:
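Read-out: fluorescence intensity from enzymatic turnover of substrate by recombinant CYP1A1, loss of signal indicating inhibition. Incubation 1 h post-dose. Primary single-point 10 uM in duplicate; actives rerun singly with top concentration 20 uM.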

Assay [8] addresses human CYP1A2, CYP1A2 (gene 1544) (UniProt P05177). The assay can be described thus: NVS_ADME_hCYP1A2: NovaScreen (NVS) CYP450-related Enzyme Activity (ADME) Assay for human CYP1A2 (AID 2283102; active = hit-call score of the fitted dose curve at least 0.9, where 1 is the maximum;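 note: potency for inhibition since loss of fluorescence marks reduced CYP1A2 activity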). The essentials:
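Fluorescence-intensity enzyme activity read-out, taken 0.5 h post-dosing, using insect-cell-derived recombinant CYP1A2 and specific fluorescent substrate. Acetonitrile served as negative control/baseline. Single-concentration duplicate screen at 10 uM, then concentration-response follow-up.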

Where “and” joins values, the source holds several entries; their conditions need not be identical. Equal entries are not always repeated. Records with an inconclusive call do not appear. The source holds several records for some structures; these can differ, active in one and inactive in another. Calls of active or inactive are those of the source. Rule for the calls, unless noted: active = hit-call score of the fitted dose curve at least 0.9, where 1 is the maximum; inactive = score below 0.9.

Chain of human CYP1A2, CYP1A2 (gene 1544) (P05177 whole entry, looked up): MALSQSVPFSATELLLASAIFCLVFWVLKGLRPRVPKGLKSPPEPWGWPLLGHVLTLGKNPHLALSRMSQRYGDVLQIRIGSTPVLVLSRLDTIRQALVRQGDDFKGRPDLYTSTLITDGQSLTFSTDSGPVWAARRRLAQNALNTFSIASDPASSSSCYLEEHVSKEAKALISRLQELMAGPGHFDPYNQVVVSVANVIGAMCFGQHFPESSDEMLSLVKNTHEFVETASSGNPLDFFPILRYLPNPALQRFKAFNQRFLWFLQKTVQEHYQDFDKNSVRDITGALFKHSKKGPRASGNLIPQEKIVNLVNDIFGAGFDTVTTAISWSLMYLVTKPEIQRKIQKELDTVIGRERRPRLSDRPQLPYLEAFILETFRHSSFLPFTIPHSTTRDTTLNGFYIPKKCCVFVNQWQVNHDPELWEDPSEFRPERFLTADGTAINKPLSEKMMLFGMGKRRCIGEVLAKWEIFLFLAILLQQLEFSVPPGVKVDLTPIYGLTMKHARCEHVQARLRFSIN
Chain of human CYP19A1, CYP19A1 (gene 1588) (P11511 whole entry, looked up): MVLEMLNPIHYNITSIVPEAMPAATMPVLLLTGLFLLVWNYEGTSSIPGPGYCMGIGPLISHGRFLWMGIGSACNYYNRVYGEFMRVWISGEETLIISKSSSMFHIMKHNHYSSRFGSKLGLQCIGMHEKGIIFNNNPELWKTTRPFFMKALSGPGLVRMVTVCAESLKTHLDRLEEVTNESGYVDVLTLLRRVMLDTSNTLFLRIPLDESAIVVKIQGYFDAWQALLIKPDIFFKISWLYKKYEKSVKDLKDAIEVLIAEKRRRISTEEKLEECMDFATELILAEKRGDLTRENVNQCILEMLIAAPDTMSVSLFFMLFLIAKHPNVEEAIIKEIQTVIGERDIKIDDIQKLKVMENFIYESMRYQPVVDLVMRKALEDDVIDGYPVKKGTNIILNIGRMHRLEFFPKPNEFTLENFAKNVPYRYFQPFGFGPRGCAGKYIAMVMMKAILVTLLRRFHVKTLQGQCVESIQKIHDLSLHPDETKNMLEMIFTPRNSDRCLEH
Chain of human CYP1A1, CYP1A1 (gene 1543) (P04798 whole entry, looked up): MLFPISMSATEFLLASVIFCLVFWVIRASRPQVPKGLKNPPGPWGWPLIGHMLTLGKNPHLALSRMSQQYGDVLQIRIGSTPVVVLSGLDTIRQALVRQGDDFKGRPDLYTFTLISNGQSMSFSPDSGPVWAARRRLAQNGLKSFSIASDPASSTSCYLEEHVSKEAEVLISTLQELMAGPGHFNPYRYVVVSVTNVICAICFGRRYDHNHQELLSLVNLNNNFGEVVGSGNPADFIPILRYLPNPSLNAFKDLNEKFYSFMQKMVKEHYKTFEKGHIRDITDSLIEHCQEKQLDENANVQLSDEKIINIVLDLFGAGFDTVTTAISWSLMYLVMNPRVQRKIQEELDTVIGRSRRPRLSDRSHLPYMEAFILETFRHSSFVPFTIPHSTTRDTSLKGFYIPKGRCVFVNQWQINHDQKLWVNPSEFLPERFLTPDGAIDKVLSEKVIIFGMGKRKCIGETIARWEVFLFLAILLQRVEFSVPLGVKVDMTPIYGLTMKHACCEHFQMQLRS
Chain of human CYP2A6, CYP2A6 (gene 1548) (P11509 whole entry, looked up): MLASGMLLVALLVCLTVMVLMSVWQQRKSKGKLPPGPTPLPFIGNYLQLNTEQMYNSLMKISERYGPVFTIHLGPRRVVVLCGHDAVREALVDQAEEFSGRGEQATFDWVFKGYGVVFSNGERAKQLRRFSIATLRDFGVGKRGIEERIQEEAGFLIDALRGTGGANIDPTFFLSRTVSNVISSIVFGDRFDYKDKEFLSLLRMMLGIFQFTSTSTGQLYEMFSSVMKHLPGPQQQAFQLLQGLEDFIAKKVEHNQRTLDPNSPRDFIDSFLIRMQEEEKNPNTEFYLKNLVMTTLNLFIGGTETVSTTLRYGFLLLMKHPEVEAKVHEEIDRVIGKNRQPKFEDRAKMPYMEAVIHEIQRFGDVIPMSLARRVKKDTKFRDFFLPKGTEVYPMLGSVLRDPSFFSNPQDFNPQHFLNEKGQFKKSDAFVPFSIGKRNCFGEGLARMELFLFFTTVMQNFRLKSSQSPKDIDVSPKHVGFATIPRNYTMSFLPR

In the case of `O=c1c(-c2ccc(O)cc2)coc2cc(O)ccc12`, the outcome in assay [1], in assay [2] and in assay [4] was inactive. Further, the AC50 (usually the concentration giving half of the maximal activity seen) in assay [3] was 20 µM (active).
For the compound `c1ccc2c(c1)ccc1ccccc12`, the result in assay [1], in assay [2], in assay [3] and in assay [4] was inactive.
`c1ccc2c(c1)Cc1ccccc1-2`: the outcome in assay [1], in assay [2], in assay [3] and in assay [4] was inactive.
Turning to `NCC(F)(F)C(F)(F)C(F)(F)C(F)(F)C(F)(F)C(F)(F)C(F)(F)F`, the AC50 in assay [1] was 47.2 µM (active); in assay [3], 43.6 µM (active). Also, the result in assay [1], in assay [2], in assay [3] and in assay [4] was inactive.
Take `CC(C)(C)CC(C)(C)c1ccc(O)c(-n2nc3ccccc3n2)c1`: the outcome in assay [1], in assay [2], in assay [3] and in assay [4] was inactive.
Take `COC(=O)CCCCC(=O)OC`: the outcome in assay [1], in assay [2], in assay [3] and in assay [4] was inactive.
As for `CN(C)C=O`, the result in assay [1], in assay [2], in assay [3] and in assay [4] was inactive.
In the case of `Cc1cc(C)c(O)c(C)c1`, the result in assay [1], in assay [2], in assay [3] and in assay [4] was inactive.
`CN1CCN(c2ccccc2/C=C2\SCCN(c3ccc(Cl)c(Cl)c3)C2=O)CC1`: the AC50 in assay [1] is 14.4 µM (active); in assay [2], 20 µM (active); in assay [3], 6.38 µM (active); in assay [4], 5.22 µM (active).
For the compound `CCCCC(CC)COC(=O)CCCCC(=O)OCc1ccccc1` (centres undefined), the outcome in assay [1], in assay [2], in assay [3] and in assay [4] was inactive.
For `C#C[C@]1(O)CC[C@H]2[C@@H]3CCC4=CC(=O)CC[C@@H]4[C@H]3CC[C@@]21C`, the outcome in assay [1], in assay [2] and in assay [3] was inactive. The AC50 in assay [4] is 7.46 µM (active).
With `N#C[C@@H]1CC(F)(F)CN1C(=O)CNC1CC2CCC(C1)N2c1ncccn1` (some centres undefined), the concentration at half-maximal activity (AC50) in assay [1] is 8.08 µM (active); in assay [2], 7.82 µM (active); in assay [3], 9.88 µM (active); in assay [4], 5.45 µM (active).
As for `CCCCCCCCC(=O)O`, the result in assay [1], in assay [2], in assay [3] and in assay [4] was inactive.
In the case of `CCC(=C(c1ccc(O)cc1)c1ccc(OCCN(C)C)cc1)c1ccccc1`, the AC50 in assay [1] is 7.32 µM (active); in assay [2], 10.2 µM (active); in assay [3] it was 5.91 µM (active); in assay [4], 8.31 µM (active).
Consider `NC(=O)N1C(=O)C(C(=O)c2cc(Cl)cs2)c2cc(F)c(Cl)cc21` (centres undefined), for which the outcome in assay [1] and in assay [2] was inactive. The AC50 was 12.4 µM (active) in assay [3] and 20 µM (active) in assay [4].
With `Oc1cccc(O)c1`, the outcome in assay [1], in assay [2], in assay [3] and in assay [4] was inactive.
Consider `C=C(C)C(=O)OCCC(F)(F)C(F)(F)C(F)(F)C(F)(F)C(F)(F)C(F)(F)F`, for which the outcome in assay [1], in assay [2], in assay [3], in assay [4] and in assay [5] was inactive. Besides, in assay [3], the concentration at half-maximal activity (AC50) is 11.2 µM (active).
On to `O=C(O)Cc1cc(I)c(Oc2cc(I)c(O)c(I)c2)c(I)c1`, for which the outcome in assay [1] and in assay [4] was inactive. The AC50 in assay [2] was 13.4 µM (active); in assay [3], 19.6 µM (active).
As to `CCCCCCCCCCCCc1ccccc1S(=O)(=O)O`, the outcome in assay [1], in assay [2], in assay [3] and in assay [4] was inactive.
As to `CCCCOCCO`, the outcome in assay [1], in assay [2], in assay [3] and in assay [4] was inactive.
With `CCCCCCCC(=O)O`, the outcome in assay [1], in assay [2], in assay [3] and in assay [4] was inactive.
`CCCCCCCCOC(=O)CCCCCCCCC(=O)OCCCCCCCC`: the result in assay [1], in assay [2], in assay [3] and in assay [4] was inactive.
With `CCCCC(CC)COC(=O)CCCCC(=O)OCC(CC)CCCC` (centres undefined), the outcome in assay [1], in assay [2], in assay [3] and in assay [4] was inactive.
For the compound `CCC(C)(C)C1CCC(O)CC1` (centres undefined), the result in assay [1], in assay [2], in assay [3] and in assay [4] was inactive.
Take `OCCC(F)(F)C(F)(F)C(F)(F)C(F)(F)C(F)(F)C(F)(F)C(F)(F)C(F)(F)F`: the AC50 in assay [1] was 23.4 µM (active) and 10 µM (active) and 10.8 µM (active); in assay [2], 41.5 µM (active) and 24.6 µM (active); in assay [3], 20 µM (active) and 14.1 µM (active) and 10.9 µM (active); in assay [4], 17.2 µM (active) and 21.1 µM (active). In addition, the outcome in assay [2] and in assay [4] was inactive.
As to `OC1CCC(C2CCCCC2)CC1` (centres undefined), the outcome in assay [1], in assay [2], in assay [3] and in assay [4] was inactive.
On to `OCCC(F)(F)C(F)(F)C(F)(F)C(F)(F)C(F)(F)C(F)(F)F`, for which the AC50 in assay [1] is 47.7 µM (active) and 55.7 µM (active); in assay [2], 46.1 µM (active); in assay [3], 49.8 µM (active) and 50.9 µM (active); in assay [4] it was 53.1 µM (active). For the same compound, the outcome in assay [1], in assay [2], in assay [3] and in assay [4] was inactive.
Turning to `C[C@@H]1C[C@H]2[C@@H]3CCC4=CC(=O)C=C[C@]4(C)[C@@]3(F)[C@@H](O)C[C@]2(C)[C@@]1(O)C(=O)COP(=O)(O)O`, the result in assay [1], in assay [2], in assay [3] and in assay [4] was inactive. In assay [2], the AC50 was 6.07 µM (active).
In the case of `CC(C)CCCCCCOC(=O)CCCCC(=O)OCCCCCCC(C)C`, the result in assay [1], in assay [2], in assay [3] and in assay [4] was inactive.
Consider `CCCCCCC(=O)O`, for which the result in assay [1], in assay [2], in assay [3] and in assay [4] was inactive.
Take `CCc1nn(C2CCCCC2)c2cc(C3(C#N)CCC(C(=O)O)CC3)ccc12` (centres undefined): in assay [1], the outcome was inactive. Also, the AC50 is 2.73 µM (active) in assay [2], 12.5 µM (active) in assay [3] and 11.5 µM (active) in assay [4].
Regarding `CC(=O)CC(C)(C)O`, the outcome in assay [1], in assay [2], in assay [3] and in assay [4] was inactive.
With `CCN(CC)CCNc1ccc(CNC=O)c2sc3ccc(OC)cc3c(=O)c12`, the concentration at half-maximal activity (AC50) in assay [1] is 12.9 µM (active); in assay [2], 20 µM (active); in assay [3], 7.57 µM (active); in assay [4], 17.8 µM (active); in assay [7], 6.62 µM (active); in assay [8] it was 7.1 µM (active). The outcome in assay [6] was inactive.
As for `ClC1=C(Cl)C(Cl)(Cl)C(Cl)=C1Cl`, the AC50 in assay [1] is 10.4 µM (active); in assay [2] it was 10.4 µM (active); in assay [3], 5.78 µM (active); in assay [4], 9.48 µM (active).
For `CCCCCCCCCCCCCCCS(=O)(=O)Oc1ccccc1`, the concentration at half-maximal activity (AC50) in assay [1] is 5.98 µM (active); in assay [3], 6.39 µM (active). The result in assay [2] and in assay [4] was inactive.

The values are drawn from PubChem BioAssay (EPA / NIEHS).
